KAT2A inh = GCN5L2 (KAT2A) acetyltransferase inhibition. Potency, µM (doses to about 58.9 µM), inactives show at the top dose activity change, negative = inhibition, hits mostly inhibitors. 390,000 compounds, 0.21% hits. Q92830. GCN5L2 HAT assay, ThioGlo1 CoA-SH fluorescence; further: potency means the concentration at half of the fitted maximal effect; on the % scale 0 is the no-effect control and ±100 the full control effect
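ThioGlo1-coupled HAT assay: 20nM GCN5L2, 70uM acetyl-CoA, 75uM H3(1-25) peptide, pH 7.5. Fluorescence read at 340/540nm at start and after 20 min at room temperature.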
PKM2 activator = activators of human pyruvate kinase M2; purified PKM2, Kinase-Glo ATP luminescence, activation; response scale: 0% is enzyme alone, no compound; P14618; 260,000 compounds, 0.34% hits; Potency, µM (titrated, usually from 57.5 µM), for inactives: at the highest dose activation, actives largely listed as activators; further: potency means the concentration at half of the fitted maximal effect; on the % scale 0 is the no-effect control and ±100 the full control effect; nearly all actives have a fitted effect of over 55% in size
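Purified hPK-M2 (>95% pure) converted ADP (0.1 mM final) to ATP with 0.5 mM PEP in 50 mM imidazole pH7.2, KCl, MgCl2, Tween 20, BSA; 1 h at room temperature. ATP detected by Kinase-Glo luminescence.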
Vif-APOBEC3G blk = Vif-A3G binding inhibition. HeLa A3G-eYFP + Vif (tagged APOBEC3G with the HIV-1 protein that degrades it), YFP fluorescence, overnight. Potency, µM (top dose mostly 46.1 µM), inactives show at the top dose activity, negative = active, actives largely listed as inhibitors. 410,000 compounds, 0.076% hits. AID 602310; further: potency means the concentration at half of the fitted maximal effect; on the % scale 0 is the no-effect control and ±100 the full control effect; nearly all actives have a fitted effect of over 60% in size
Target sequence (Q9HC16 whole entry, looked up): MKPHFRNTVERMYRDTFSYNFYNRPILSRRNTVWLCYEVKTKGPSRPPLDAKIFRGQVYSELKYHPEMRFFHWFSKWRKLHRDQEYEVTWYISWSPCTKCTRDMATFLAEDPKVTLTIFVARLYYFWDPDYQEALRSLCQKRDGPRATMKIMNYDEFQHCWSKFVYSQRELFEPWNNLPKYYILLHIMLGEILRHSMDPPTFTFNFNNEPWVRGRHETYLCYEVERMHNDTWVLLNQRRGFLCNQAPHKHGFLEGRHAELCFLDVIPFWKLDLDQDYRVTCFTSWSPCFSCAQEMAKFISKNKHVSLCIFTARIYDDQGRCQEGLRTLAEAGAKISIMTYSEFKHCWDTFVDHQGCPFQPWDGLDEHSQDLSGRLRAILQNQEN
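HeLa cells stably expressing Vif and C-terminally eYFP-tagged A3G, seeded overnight at 37 deg C, then exposed to compound by pintool overnight at 37 deg C. Rise in yellow fluorescence (Ex 488/Em 500-530, Acumen) marks blocked Vif-driven A3G degradation.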
IL-2 act = IL-2 activation | activation, % (series mostly up to about 46 µM) | IL-2 activation reporter assay, cell-based qHTS; stimulated with anti-CD3/CD4/CD28 beads; in transgenic mouse T cells | 360,000 compounds, 0.065% hits | AID 652025; in the data active means activation above about 50%; inconclusive means mostly about 30% to 49%; further: 0% is about no effect
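EGFP and DsRed fluorescence is measured by plate cytometry in unstimulated transgenic mouse T cells exposed to compound for 60 minutes, then stimulated 18 hours at 37 degrees C with anti-CD3/anti-CD4 beads plus anti-CD28.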
Vif-A3F inh = Vif-A3F binding inhibition; 390,000 compounds, 0.2% hits; AID 602313; HeLa A3F-eYFP + Vif (tagged APOBEC3F with the HIV-1 protein that degrades it), YFP fluorescence increase; Potency, µM (doses to about 46.1 µM), for the others: top-dose activity, negative = active; further: potency means the concentration at half of the fitted maximal effect; % of control where 0% means no effect; nearly all actives have a fitted effect of over 65% in size
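Fluorescence increase (Ex 488/Em 500-530) after overnight compound treatment at 37 deg C flags inhibition of Vif-driven A3F-eYFP loss in stable HeLa A3F-eYFP/Vif cells seeded overnight beforehand.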
RGS12 GoLoco inh = RGS12 GoLoco-Gai1 interaction inhibition; Gai1:RGS12 GoLoco peptide FP, rhodamine, 10 min; 230,000 compounds, 0.44% hits; Potency, µM (top dose mostly 61.6 µM), without a hit: at the top dose activity, negative = inhibition, actives largely listed as inhibitors; P63096; active means well fitted inhibition curve with a large enough effect, not every such curve was filed as active; inactive means no such curve, though single readings can be large or run the other way; further: potency means the concentration at half of the fitted maximal effect; on the % scale 0 is the no-effect control and ±100 the full control effect; nearly all actives have a fitted effect of over 30% in size
Target sequence (P63096 whole entry, looked up): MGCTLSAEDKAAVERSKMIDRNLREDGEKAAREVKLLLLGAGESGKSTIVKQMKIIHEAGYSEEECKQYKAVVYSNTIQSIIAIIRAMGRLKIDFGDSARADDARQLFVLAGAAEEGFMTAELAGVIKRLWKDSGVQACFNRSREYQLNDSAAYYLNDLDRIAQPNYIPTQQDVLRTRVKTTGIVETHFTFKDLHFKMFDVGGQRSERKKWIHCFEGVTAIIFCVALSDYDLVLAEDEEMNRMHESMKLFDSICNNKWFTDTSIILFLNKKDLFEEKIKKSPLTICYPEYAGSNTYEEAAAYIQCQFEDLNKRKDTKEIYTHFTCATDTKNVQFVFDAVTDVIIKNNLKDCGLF
* hit, by the source's call; ! = a repeat was not active; [ ] = remark or other dose. Compounds with a hit are over-represented: about 0.77% of the library has one in this group of screens. Unless noted, the call rests on the fitted dose curve; in most records, active means well fitted curve in the direction sought with a large enough effect; inconclusive means small, poorly fitted or top-dose-only effect, or another doubt; inactive means no such curve, though single readings can be large; an effect the other way counts as inactive or inconclusive.

Results for Cc1ccc(-n2nc(-c3ccco3)cc2C(=O)O)c(C)c1 ?
KAT2A inh: inconclusive; PKM2 activator: 28µM*; Vif-APOBEC3G blk: -4%; IL-2 act: 2; Vif-A3F inh: -2%; RGS12 GoLoco inh: 1%

What do the screens show for `COc1ccc(Nc2ccccc2C(=O)O)cc1`?
KAT2A inh: -4%; PKM2 activator: 20%; Vif-APOBEC3G blk: -9%; IL-2 act: 2; Vif-A3F inh: -25%; RGS12 GoLoco inh: -2%

How did Clc1ccccc1/C=N/NC1=Nc2cccc3cccc1c23 do in these assays?
KAT2A inh: 0%; PKM2 activator: -4%; Vif-APOBEC3G blk: inconclusive; IL-2 act: 244*; Vif-A3F inh: 5.6µM*; RGS12 GoLoco inh: 29%

How did OCCC1CN(CCCn2cccn2)CCN1C1CCCCC1 (centres undefined) do in these assays?
KAT2A inh: 25µM*; PKM2 activator: -1%; Vif-APOBEC3G blk: 0%; IL-2 act: -4; Vif-A3F inh: -13%; RGS12 GoLoco inh: 3%

How did CC1CC(C)CN(CCCn2c(=S)[nH]c3ccccc3c2=O)C1 (centres undefined) do in these assays?
KAT2A inh: 0%[0.501 µM]; PKM2 activator: -5%; Vif-APOBEC3G blk: -3%; IL-2 act: 1; Vif-A3F inh: -3%; RGS12 GoLoco inh: 3%

What do the screens show for `N#C/C(=C/c1ccc(Cl)cc1)c1nc(-c2ccc(Br)cc2)cs1`?
KAT2A inh: -11%; Vif-APOBEC3G blk: -5%; Vif-A3F inh: 4%

What do the screens show for `Cc1ccc(Nc2nnc(SC/C(O)=C(\C#N)c3nc4ccccc4[nH]3)s2)c(C)c1`?
KAT2A inh: -17%; PKM2 activator: -12%; Vif-APOBEC3G blk: -1%; IL-2 act: 0; Vif-A3F inh: -30%; RGS12 GoLoco inh: 75%

How did COc1cccc(C(=O)Nc2c(C(=O)Nc3ccc(F)cc3)oc3ccccc23)c1OC do in these assays?
KAT2A inh: -4%; Vif-APOBEC3G blk: -6%; Vif-A3F inh: -7%

What do the screens show for `C(=C\c1ccnc2ccccc12)/c1ccnc2ccccc12`?
Vif-APOBEC3G blk: -3%

Results for COC(=O)CSc1n[nH]c(=S)s1 ?
KAT2A inh: -5%; PKM2 activator: 3%; Vif-APOBEC3G blk: 3%; IL-2 act: -4; Vif-A3F inh: 24%; RGS12 GoLoco inh: 11%

What do the screens show for `COc1ccc(S(=O)(=O)N2CCCN(CC(=O)Nc3ccc(OC)c(Cl)c3)CC2)cc1`?
KAT2A inh: -9%; PKM2 activator: 20µM*; Vif-APOBEC3G blk: 0%; IL-2 act: 3; RGS12 GoLoco inh: 26%

Results for CCC(C)n1c(NC(=O)c2ccccc2)c(C#N)c2nc3ccccc3nc21 (centres undefined) ?
KAT2A inh: -18%; PKM2 activator: 19%; Vif-APOBEC3G blk: inconclusive; IL-2 act: 0; Vif-A3F inh: 32µM*; RGS12 GoLoco inh: 182%

Results for CCCCC(NC(=O)COc1cc2c(c3oc(=O)cc(C)c13)CCC(C)(C)O2)C(=O)O (centres undefined) ?
KAT2A inh: 35µM*; Vif-APOBEC3G blk: 1%; IL-2 act: 1; Vif-A3F inh: 0%

What do the screens show for `CCCn1c(=S)[nH]c2cc(C(=O)N3CCN(c4ccccc4)CC3)ccc2c1=O`?
Vif-APOBEC3G blk: -1%; IL-2 act: 0; Vif-A3F inh: 4%

Results for CS(=O)(=O)c1ccc(NCCc2ccccn2)c([N+](=O)[O-])c1 ?
KAT2A inh: 2%; PKM2 activator: 14µM*; Vif-APOBEC3G blk: -1%; IL-2 act: 1; Vif-A3F inh: 10%

What do the screens show for `COc1cccc(-n2c(SCC(=O)Nc3cc(C)on3)nc3c([nH]c4ccccc43)c2=O)c1`?
KAT2A inh: 4%; PKM2 activator: -2%; Vif-APOBEC3G blk: -6%; IL-2 act: -2; Vif-A3F inh: -15%; RGS12 GoLoco inh: -7%

What do the screens show for `N#C/C(=C\c1ccc([N+](=O)[O-])o1)C(=O)Nc1ccc(F)cc1`?
KAT2A inh: -11%; PKM2 activator: 3%; Vif-APOBEC3G blk: inconclusive; IL-2 act: 3; Vif-A3F inh: 22µM*; RGS12 GoLoco inh: 104%

How did O=C(COc1ccc(S(=O)(=O)NCc2ccccc2)cc1Cl)NCc1ccncc1 do in these assays?
KAT2A inh: -4%; PKM2 activator: 10%; Vif-APOBEC3G blk: -2%; IL-2 act: -4; Vif-A3F inh: -9%

Results for Cc1ccc2nsnc2c1S(=O)(=O)NCc1ccncc1 ?
KAT2A inh: 0%; PKM2 activator: -1%; Vif-APOBEC3G blk: 2%; IL-2 act: 0; Vif-A3F inh: -3%; RGS12 GoLoco inh: 11%

How did CC(C)(C)[C@@H]1C=C(C(=O)NCc2ccccc2)O[C@H](OCc2ccc(CO)cc2)C1 do in these assays?
KAT2A inh: -7%; PKM2 activator: -2%; Vif-APOBEC3G blk: 1%; IL-2 act: 0; Vif-A3F inh: 4%; RGS12 GoLoco inh: -1%

What do the screens show for `COc1cc(C(=O)OC(C)C(=O)N2CCCC2)cc2c1OCCO2` (centres undefined)?
KAT2A inh: -4%; Vif-APOBEC3G blk: 0%; IL-2 act: 1; Vif-A3F inh: 1%

How did Oc1ccc(COCc2ccccc2)c2cccnc12 do in these assays?
KAT2A inh: 25µM*!; PKM2 activator: 2%; Vif-APOBEC3G blk: -6%; IL-2 act: -2; Vif-A3F inh: 4%; RGS12 GoLoco inh: 19%

Results for CCCN(CCC)C(=O)c1nn(C)c2c1CSc1ccccc1-2 ?
KAT2A inh: -12%; Vif-APOBEC3G blk: 5%; Vif-A3F inh: 0%

What do the screens show for `CC(=O)c1c(C)[nH]c(C(=O)Nc2ccc(S(=O)(=O)N(C)C)cc2)c1C`?
KAT2A inh: 2%; PKM2 activator: 7.1µM*; Vif-APOBEC3G blk: 5%; IL-2 act: 0; Vif-A3F inh: 3%; RGS12 GoLoco inh: 10%

What do the screens show for `Cn1c(-c2ccsc2)c(-c2cccs2)c2cc(Br)ccc21`?
KAT2A inh: 20µM*; Vif-APOBEC3G blk: -2%; IL-2 act: 2; Vif-A3F inh: -1%

What do the screens show for `Cc1ccc(NC(=S)/N=C(\N)Nc2nc(C)c3cc(C)c(C)cc3n2)cc1C`?
KAT2A inh: -8%; PKM2 activator: -5%; Vif-APOBEC3G blk: 5%; IL-2 act: 0; Vif-A3F inh: -42%; RGS12 GoLoco inh: 11%

Source: PubChem (National Center for Advancing Translational Sciences (NCATS))
